# Results from ChEMBL document CHEMBL1961873, “Compounds: GSK PKIS; Assays: Nanosyn kinase panel” (2012).
# Key:
# [1] = biological target: Serine/threonine-protein kinase MARK2 (Homo sapiens) (UniProt Q7KZI7); settings: at 1 µM
# [2] = biological target: PAS domain-containing serine/threonine-protein kinase (Homo sapiens) (UniProt Q96RG2); settings: at 0.1 µM
# [3] = biological target: PAS domain-containing serine/threonine-protein kinase (Homo sapiens) (UniProt Q96RG2); settings: at 1 µM
# [4] = biological target: Phosphorylase b kinase gamma catalytic chain, skeletal muscle/heart isoform (Homo sapiens) (UniProt Q16816); settings: at 0.1 µM
# Chain of Phosphorylase b kinase gamma catalytic chain, skeletal muscle/heart isoform (Homo sapiens) (Q16816 whole entry, looked up, canonical isoform): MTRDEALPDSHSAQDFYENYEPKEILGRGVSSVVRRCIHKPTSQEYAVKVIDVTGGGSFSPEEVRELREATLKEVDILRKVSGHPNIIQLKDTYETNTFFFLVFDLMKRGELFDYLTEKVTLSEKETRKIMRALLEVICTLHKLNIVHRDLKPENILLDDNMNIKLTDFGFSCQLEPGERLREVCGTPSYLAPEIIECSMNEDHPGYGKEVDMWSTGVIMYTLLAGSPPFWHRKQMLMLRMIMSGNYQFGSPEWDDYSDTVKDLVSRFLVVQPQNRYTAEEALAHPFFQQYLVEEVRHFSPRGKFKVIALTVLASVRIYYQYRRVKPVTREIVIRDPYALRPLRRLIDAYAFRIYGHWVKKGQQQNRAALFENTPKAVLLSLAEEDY
# [5] = biological target: Phosphorylase b kinase gamma catalytic chain, skeletal muscle/heart isoform (Homo sapiens) (UniProt Q16816); settings: at 1 µM
# [6] = biological target: T1, Phosphorylase b kinase gamma catalytic chain, liver/testis isoform (Homo sapiens) (UniProt P15735); settings: at 0.1 µM
# T1 sequence (whole entry): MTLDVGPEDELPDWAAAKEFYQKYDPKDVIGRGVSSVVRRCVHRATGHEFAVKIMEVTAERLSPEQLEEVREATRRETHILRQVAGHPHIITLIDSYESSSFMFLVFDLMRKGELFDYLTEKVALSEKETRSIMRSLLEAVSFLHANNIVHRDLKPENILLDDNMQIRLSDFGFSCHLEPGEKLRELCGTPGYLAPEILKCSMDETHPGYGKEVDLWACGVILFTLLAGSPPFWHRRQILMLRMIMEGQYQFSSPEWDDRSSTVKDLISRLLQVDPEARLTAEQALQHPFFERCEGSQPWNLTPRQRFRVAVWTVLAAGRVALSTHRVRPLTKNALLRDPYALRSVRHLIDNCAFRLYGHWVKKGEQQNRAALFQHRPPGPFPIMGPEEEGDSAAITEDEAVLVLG
# [7] = biological target: T1, Phosphorylase b kinase gamma catalytic chain, liver/testis isoform (Homo sapiens); settings: at 1 µM
# [8] = biological target: Serine/threonine-protein kinase pim-1 (Homo sapiens) (UniProt P11309); settings: at 0.1 µM
# Chain of Serine/threonine-protein kinase pim-1 (Homo sapiens) (P11309 whole entry, looked up): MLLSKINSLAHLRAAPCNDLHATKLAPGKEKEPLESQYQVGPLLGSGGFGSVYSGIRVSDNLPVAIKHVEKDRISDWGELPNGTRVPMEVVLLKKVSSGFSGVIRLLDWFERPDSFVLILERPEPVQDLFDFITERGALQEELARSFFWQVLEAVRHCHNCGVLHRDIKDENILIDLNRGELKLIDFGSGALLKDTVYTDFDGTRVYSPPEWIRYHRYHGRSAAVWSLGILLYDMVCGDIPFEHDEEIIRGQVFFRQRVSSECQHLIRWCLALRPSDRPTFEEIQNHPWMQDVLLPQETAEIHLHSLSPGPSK
# [9] = biological target: Serine/threonine-protein kinase pim-1 (Homo sapiens) (UniProt P11309); settings: at 1 µM
# [10] = biological target: Serine/threonine-protein kinase pim-2 (Homo sapiens) (UniProt Q9P1W9); settings: at 0.1 µM;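 also: reported value is the mean percent inhibition of PIM2, measured in the GSK PKIS kinase inhibitor set screen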
# Chain of Serine/threonine-protein kinase pim-2 (Homo sapiens) (Q9P1W9 whole entry, looked up): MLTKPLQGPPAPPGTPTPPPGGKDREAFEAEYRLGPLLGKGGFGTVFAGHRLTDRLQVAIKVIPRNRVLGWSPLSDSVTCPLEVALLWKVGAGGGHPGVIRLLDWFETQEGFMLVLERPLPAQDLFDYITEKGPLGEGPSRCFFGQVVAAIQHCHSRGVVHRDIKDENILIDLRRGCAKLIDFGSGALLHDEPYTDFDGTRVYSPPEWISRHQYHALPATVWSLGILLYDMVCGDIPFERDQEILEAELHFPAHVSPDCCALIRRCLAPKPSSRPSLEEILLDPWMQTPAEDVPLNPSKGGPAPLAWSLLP
# Chain of Serine/threonine-protein kinase MARK2 (Homo sapiens) (Q7KZI7 whole entry, the tested form may be a part): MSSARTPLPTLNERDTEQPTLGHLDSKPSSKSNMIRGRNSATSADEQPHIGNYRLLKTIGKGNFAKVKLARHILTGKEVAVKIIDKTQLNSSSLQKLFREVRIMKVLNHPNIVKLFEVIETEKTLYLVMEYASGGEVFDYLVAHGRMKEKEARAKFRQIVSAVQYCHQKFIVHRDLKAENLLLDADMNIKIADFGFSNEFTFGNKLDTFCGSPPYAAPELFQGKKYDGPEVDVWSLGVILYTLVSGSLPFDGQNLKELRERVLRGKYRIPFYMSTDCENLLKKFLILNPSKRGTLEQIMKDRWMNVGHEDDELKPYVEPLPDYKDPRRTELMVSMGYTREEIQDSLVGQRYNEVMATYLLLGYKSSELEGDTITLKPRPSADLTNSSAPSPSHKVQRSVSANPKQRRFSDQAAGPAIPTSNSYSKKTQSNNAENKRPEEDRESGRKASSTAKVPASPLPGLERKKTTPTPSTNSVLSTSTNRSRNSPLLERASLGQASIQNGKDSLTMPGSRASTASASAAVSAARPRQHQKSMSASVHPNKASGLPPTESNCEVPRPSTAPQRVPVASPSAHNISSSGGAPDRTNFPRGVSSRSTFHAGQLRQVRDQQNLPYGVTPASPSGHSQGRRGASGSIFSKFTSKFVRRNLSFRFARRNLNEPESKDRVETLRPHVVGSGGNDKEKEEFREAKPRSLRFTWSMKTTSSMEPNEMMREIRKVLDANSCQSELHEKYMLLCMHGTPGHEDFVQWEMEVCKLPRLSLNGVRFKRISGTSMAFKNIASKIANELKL
# Chain of PAS domain-containing serine/threonine-protein kinase (Homo sapiens) (Q96RG2 whole entry, the tested form may be a part, canonical isoform): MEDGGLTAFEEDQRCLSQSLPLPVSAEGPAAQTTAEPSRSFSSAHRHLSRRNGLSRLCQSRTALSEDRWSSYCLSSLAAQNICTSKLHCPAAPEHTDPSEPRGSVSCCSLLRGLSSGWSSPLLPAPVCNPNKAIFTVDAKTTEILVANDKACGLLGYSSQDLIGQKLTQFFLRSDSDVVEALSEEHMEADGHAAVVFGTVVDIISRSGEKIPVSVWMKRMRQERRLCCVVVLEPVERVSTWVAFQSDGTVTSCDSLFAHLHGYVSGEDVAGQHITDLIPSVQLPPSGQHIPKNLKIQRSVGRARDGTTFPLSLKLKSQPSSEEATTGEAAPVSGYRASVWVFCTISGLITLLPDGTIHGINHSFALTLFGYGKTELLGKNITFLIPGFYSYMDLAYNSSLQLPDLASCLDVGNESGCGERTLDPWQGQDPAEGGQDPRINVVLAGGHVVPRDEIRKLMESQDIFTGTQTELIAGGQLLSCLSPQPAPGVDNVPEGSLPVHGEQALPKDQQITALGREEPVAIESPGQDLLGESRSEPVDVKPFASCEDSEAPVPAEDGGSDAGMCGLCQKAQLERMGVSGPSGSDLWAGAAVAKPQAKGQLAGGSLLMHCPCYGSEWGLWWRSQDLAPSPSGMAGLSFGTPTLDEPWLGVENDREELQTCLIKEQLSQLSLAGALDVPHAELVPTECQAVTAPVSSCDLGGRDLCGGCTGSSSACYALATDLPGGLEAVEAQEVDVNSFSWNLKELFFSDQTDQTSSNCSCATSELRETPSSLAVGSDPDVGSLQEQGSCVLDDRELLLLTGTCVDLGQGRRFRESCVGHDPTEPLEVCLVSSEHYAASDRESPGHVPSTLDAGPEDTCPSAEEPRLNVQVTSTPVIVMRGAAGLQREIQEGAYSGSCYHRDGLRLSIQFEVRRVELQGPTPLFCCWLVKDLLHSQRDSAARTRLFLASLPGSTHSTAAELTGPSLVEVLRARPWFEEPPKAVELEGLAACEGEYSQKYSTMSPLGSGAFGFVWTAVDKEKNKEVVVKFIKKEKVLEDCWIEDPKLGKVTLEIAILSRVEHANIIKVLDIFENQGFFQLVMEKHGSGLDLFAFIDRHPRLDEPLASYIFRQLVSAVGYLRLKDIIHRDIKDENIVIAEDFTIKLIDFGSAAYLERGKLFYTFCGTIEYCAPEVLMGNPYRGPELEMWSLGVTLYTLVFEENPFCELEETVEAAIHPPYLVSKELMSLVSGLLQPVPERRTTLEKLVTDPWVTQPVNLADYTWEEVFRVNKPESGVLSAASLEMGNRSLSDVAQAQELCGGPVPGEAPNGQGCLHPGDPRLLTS
SMILES,inhibition [1] [%],inhibition [2] [%],inhibition [3] [%],inhibition [4] [%],inhibition [5] [%],inhibition [6] [%],inhibition [7] [%],inhibition [8] [%],inhibition [9] [%],inhibition [10] [%]
COc1cccc(/C=N/Nc2ncnc3c2cnn3-c2cccc(OC)c2)c1,0.57,-0.3,-1.16,0.94,2.68,3.6,2.4,0.63,1.58,-0.75
CN(C)CCOc1ccc(-c2cc(-c3ccc4c(c3)CCC4=NO)c(-c3ccncc3)o2)cc1,0.33,1.53,1.21,1.83,5.45,-1.99,-1.19,0.55,0.18,-0.09
COc1ccc(-c2ccc3c(NC(=O)C4CC4)n[nH]c3n2)cc1,-0.61,0.2,2.17,5.12,7.79,0.93,5.44,-0.29,-0.78,-0.37
COc1ccc(C2=C(N3CCc4ccccc43)C(=O)NC2=O)cc1,1.74,0.07,-0.29,3.26,6.35,7.25,4.69,0.52,4.09,0.18
COc1cc(C)c(N(C)C(=O)CN(C)C)cc1Nc1nc(Nc2cccc(F)c2C(N)=O)c2cc[nH]c2n1,1.79,0.61,-1.13,-1.13,2.95,3.64,-0.16,1.05,3.33,-3.42
NCc1ccc(-n2c(-c3nonc3N)nc3cnccc32)cc1,23.4,0,2.53,7.71,16,6.79,4.79,34.4,82.8,8.18
O=C(NCC1CC1)c1ccc(-c2cccc(C(=O)NC3CC3)c2)cc1,1.08,0.62,-1.02,1.06,-2.22,2.3,-1.04,0.15,0.34,0.75
Fc1ccc(-c2c(-c3ccncc3)nc3n2CCS3)cc1,1.79,-0.68,-0.44,4.14,4.63,1.99,3.28,-0.78,0.06,-3.15
CS(=O)(=O)CCNCc1ccc(-c2ccc3ncnc(Nc4ccc(OCc5ccccc5)c(Br)c4)c3c2)o1,-0.56,-0.29,0.16,7,3.21,5.03,4.55,-0.99,-0.09,-3.07
COc1cc(N2CCN(C(C)C)CC2)ccc1Nc1nc(Nc2ccc(F)cc2C(=O)NC[C@@H](O)CO)c2cc[nH]c2n1,1.35,-0.25,0.96,21,62,6.76,21.1,-0.41,1.79,-3.35
COc1cc2ncn(-c3cc(OCCc4ccccc4)c(C(N)=O)s3)c2cc1OC,2.11,0.16,-0.56,3.81,2.4,1.37,0.33,-0.26,-0.29,-0.04
CCN(CC)Cc1ccc(Nc2nccc(-c3cnn4ncccc34)n2)cc1,16.2,-0.55,-0.46,6.04,28.2,5.93,15.3,2.49,23,-3.66
O=C1Nc2ccc(I)cc2C1=Cc1cc(Br)c(O)c(Br)c1,2.16,-2.03,-1.55,-0.98,3.92,4.05,4.75,2.05,11.4,0.13
O=C(Nc1n[nH]c2cc(-c3ccccc3)ccc12)C1CC1,3.6,0.21,-1.15,8.27,7.18,5.27,4.5,1.3,0.46,0.26
FC(F)(F)c1cccc(Nc2nccc(-c3cnn4nc(-c5ccccc5)ccc34)n2)c1,0.61,0.34,0.28,3.06,6.39,2.99,2.77,0.96,-0.68,0.77
Fc1ccc(-c2ncn(C3CCNCC3)c2-c2ccnc(Oc3ccc(Oc4ccccc4)cc3)n2)cc1,4.07,-2.03,-0.39,0.96,-5.23,5.51,6.26,0.09,0.87,-0.33
O=C(Nc1n[nH]c2cc(-c3cc(F)ccc3F)ccc12)C1CC1,-0.47,-1.13,-2.73,4.9,5.59,3.06,1.94,-0.51,1.3,0.05
NC(=O)c1cc(-c2ccc(F)cc2)cc(-c2ccncc2)c1N,-0.63,-1.01,-1.24,5.8,5.92,4.55,5.76,0.02,1.09,-0.12
CN(C)c1ccc2c(c1)/C(=C/Nc1ccc(S(N)(=O)=O)cc1)C(=O)N2,18.6,-0.32,-0.69,15.3,49.3,2.06,13.8,1.26,1.23,0.23
COc1ccc2cc(-c3c(-c4ccncc4)nc(-c4ccc(S(C)(=O)=O)cc4C)n3C)ccc2c1,1.75,-0.05,2.36,5.34,5.99,5.31,5.26,2.41,2.08,0.92

SMILES,inhibition [1] [%],inhibition [2] [%],inhibition [3] [%],inhibition [4] [%],inhibition [5] [%],inhibition [6] [%],inhibition [7] [%],inhibition [8] [%],inhibition [9] [%],inhibition [10] [%]
Cc1ccc(C(=O)NC2CCC2)cc1-c1ccc(C(=O)NCC2CC2)cc1,0.79,0.3,-1.21,2.32,2.85,3.61,2,0.78,1.55,-0.51
O=C(Nc1n[nH]c2nc(-c3ccc(O)cc3)c(Br)cc12)C1CC1,5.24,0.21,0.71,7.64,10.7,6.68,7.34,19.7,65.5,45.5
NS(=O)(=O)c1ccc(N/N=C2\C(=O)Nc3ccc(C(=O)NCCCn4ccnc4)cc32)cc1,9.93,0.17,2.55,9.94,25.8,3.91,10,2.53,15.6,0.82
NS(=O)(=O)c1ccc(Nc2cc(-c3ccc(O)c(F)c3)n[nH]2)cc1,7.38,-0.77,-1.58,-0.19,16,-5.86,-3.66,-1.13,0.95,-0.39
CCc1cccc(CC)c1/C=C/c1cncc(C(=O)NC)c1,1.59,0.55,-0.71,0.98,3.16,3.56,0.53,1.04,1.26,-0.07
Fc1ccc(-c2ncn(C3CCNCC3)c2-c2ccnc(Oc3ccc4c(c3)OCO4)n2)cc1,2.68,0.16,1.32,6.43,6.48,7.66,5.8,0.83,2.07,-0.04
c1ccc(Oc2ccc(Nc3ncc(-c4ccccc4)o3)cc2)cc1,0.42,-0.25,0.08,0.99,2.96,1.62,0.32,0.45,0.21,0.31
COc1cc(Nc2ncc3c(C)nc(-c4cccc(C(F)(F)F)c4)n3n2)cc(OC)c1OC,3.54,-0.04,0.78,5.08,11.8,4.94,6.94,0.28,2,0.34
COc1cc2ncn(-c3cc(OCc4cccs4)c(C(N)=O)s3)c2cc1OC,2.32,2.13,6.7,3.47,6.14,3.82,10.1,0.81,2.01,-2.64
CNC(=O)c1cncc(/C=C/c2c(C)cccc2C)c1,0.9,1.4,0.92,0.1,-0.59,2.11,0.8,0.92,1.36,-4.04
Cc1ccc(NC(=O)c2ccoc2)cc1-c1ccc(C(=O)NCC2CC2)cc1,-0.97,1.03,0.47,3.88,1.73,3.37,3.24,0.53,0.47,-0.3
CN(C)CCCNc1nccc(-c2c(-c3ccc(F)cc3)nn3cc(C(F)(F)F)ccc23)n1,2.71,0.83,-0.37,-0.27,2.68,2.52,0.17,0.62,1.32,-3.76
COc1cc(Nc2ncc(-c3ccccc3)o2)cc(OC)c1OC,15.6,0.63,-0.67,3.23,20.9,-2.9,-2.15,0.68,2.12,0.06
C#Cc1cccc(Nc2ncnc3ccc(OCCCCNCCS(C)(=O)=O)cc23)c1,2.74,0.02,4.19,5.74,19,5.8,6.86,6.27,39.5,-2.91
CCc1nccc2c1nc(-c1nonc1N)n2CC,1.67,0.71,0.86,3.65,1.98,-0.2,-2.03,0.32,1.23,0.4
Clc1ccc(CNc2nccc(-c3cnn4ncccc34)n2)cc1,2.93,0.92,1.97,-0.23,5.35,2.58,2.28,1.63,3.93,-0.52
Fc1ccc(-c2ncn(CCCN3CCOCC3)c2-c2ccncc2)cc1,2.44,0.57,0.36,1.86,2.09,-0.42,-2.63,-0.06,-0.27,0.24
Fc1ccc(-c2ncn(C3CCNCC3)c2-c2ccnc(Oc3ccc(F)c(F)c3)n2)cc1,1.71,-0.38,-0.29,6.75,10.8,4.85,4.7,-1.11,-0.52,-3.98
Fc1ccc(-c2nc3n(c2-c2ccncc2)CCS3)cc1,1.88,-0.27,-1.64,5.2,4.39,4.24,2.33,0.77,2.11,-3.25
c1ccc(-c2n[nH]cc2-c2ccnc(-c3ccc(OCCN4CCOCC4)cc3)c2)nc1,6.97,4.29,2.12,3.14,5.98,-1.14,-3.23,1.29,1.87,7.01
